An excerpt weighted towards active compounds, which were near 0.9% of everything screened.
HIV TAR-Tat = HIV-1 TAR-Tat binding disruption | HIV-1 TAR RNA, Tat peptide displacement FRET; hits give high values | z-score (test concentration not listed) | 100,000 tested, 0.6% active | AID 1259389; active = z-score of 3 or more in at least 2 runs
CDC25B CDK2 inh = human CDC25B-CDK2/CyclinA binding inhibition | P30305+P24941 | HTRF CDC25B-CDK2/CyclinA binding, anti-His/anti-Flag; hits give high values | z-score (no concentration beside the values) | 94,000 tested, 0.72% active | AID 1259370; in the data active = z-score above about 3.2
The depositor's hits bear a star; . = not tested or not shown.

SMILES | HIV TAR-Tat | CDC25B CDK2 inh
O=C(Cc1ccc(NC2=NC3CS(=O)(=O)CC3S2)cc1)NCc1ccc2c(c1)OCO2 (centres undefined) | 1.6 | -1.3
O=C(O)C1C2CC=CC2c2cc(Br)cc3c2N1CC1CC=CC31 (centres undefined) | 20* | 4.9*
Cc1cc(C(=O)O)ccc1-n1c(C)ccc1C | . | -1.1
C=CCN1/C(=C/c2cccc[n+]2C)Sc2ccccc21 | 6.7* | 0.99
CCOc1ccc(S(=O)(=O)N(C(=O)c2ccco2)c2cc3sc(=O)oc3c3ccccc23)cc1 | 0.98 | -0.58
CCN(CC)CCNc1ncnc2c1cnn2-c1ccc(C)c(Cl)c1 | 1.9 | .
COc1ccccc1CN1COc2cc3c(cc2C1)OCO3 | . | -3.7
CC(NC(=O)CSc1ccsc1[N+](=O)[O-])c1ccc2c(c1)OCCO2 (centres undefined) | 0.69 | -1.8
COc1cc(C2NC(=O)c3c(sc4c3CCN(C)C4)N2)ccc1O (centres undefined) | -8.1 | -0.03
O=C(O)c1c[nH]c2c(ccc3ccccc32)c1=O | 9.3* | 1.8
O=C(O)C1CCCN(c2nc3cccnc3s2)C1 (centres undefined) | 1.8 | -0.6
Cc1ccc(C)c(CSc2nc(C3CCCCC3)c(C#N)c(=O)[nH]2)c1 | . | -0.02
O=C(O)c1cnn(-c2cccc(F)c2)c1-n1cccc1 | 2 | 0.29
Cc1c(C(=O)N2CCN(c3ccccc3)CC2)sc2ncnc(N3CCN(c4ccccn4)CC3)c12 | 1.2 | -1.7
Cc1nonc1NC(=O)Nc1ccncc1 | -0.99 | 9.2*
CC(C)(C)n1cnc2cc(NCc3ccco3)ccc21 | 1.4 | 0.72
Cc1ccc2[nH]c(=O)c(CN(C(C)C)S(=O)(=O)c3ccccc3)cc2c1 | 19* | -2.8
COc1ccc(Cl)cc1NC(=O)Cn1nc2c(cc1=O)CCC2 | -1 | -1.3
Cc1c(Cl)ccc2c(=O)c(C(=O)O)c[nH]c12 | 1.3 | -1.5
COc1cc(C2CC(=O)N3CN(c4ccc(F)cc4)CSC3=C2C#N)ccc1O (centres undefined) | 29* | 3.3*
C=CCN1C(=S)Nc2cccc[n+]2[B-]1(CCCC)CCCC | . | 3.9*
COc1ccc(C2CC(=O)N3CN(c4ccc(CCO)cc4)CSC3=C2C#N)cc1 (centres undefined) | 0.63 | 6*
O=C(CSc1nc2ccc(NC(=O)c3ccco3)cc2s1)Nc1nccs1 | 0.7 | 0.57
COc1cccc(C2CC(=O)N3CN(c4ccc(OC)c(OC)c4)CSC3=C2C#N)c1 (centres undefined) | -1.8 | 7.5*
S=c1nc[nH]c2nn(-c3ccccc3)cc12 | 1.1 | -0.18
SMILES | HIV TAR-Tat | CDC25B CDK2 inh
Cc1ccc(NS(=O)(=O)c2ccc3c(c2)N(C)CCO3)c(Cl)c1 | 0.55 | .
O=C(O)CNc1cc(N2CCC(c3ccccc3)CC2)c2noc3c2c1C(=O)c1ccccc1-3 | -6 | 5.1*
COc1ccc(C2CC(=O)N3CN(Cc4ccccc4)CSC3=C2C#N)c(OC)c1 (centres undefined) | 1.1 | 4.5*
CCCc1ccc(-c2ccc(C(N)=O)cc2)cc1 | . | -1.1
CCc1nn2c(=O)cc(CSc3nc4ccccc4s3)nc2s1 | -0.55 | -0.62
CC(=O)N1c2ccc(S(=O)(=O)NCC3CCC(C(=O)NC4CCCC4)CC3)cc2CC1C (centres undefined) | 0.77 | .
O=C(O)c1cccc2cccc(C(=O)O)c12 | . | -1.3
CC(C)OC(=O)Cn1c2ccc(Cl)cc2c2nc3ccccc3nc21 | 2.6 | -1.4
O=C(NN=C1C2CC3CC(C2)CC1C3)c1cc(-c2cccs2)nc2ccccc12 | . | -0.79
COc1ccc(N2CSC3=C(C#N)C(c4c(F)cccc4Cl)CC(=O)N3C2)cc1 (centres undefined) | -1.8 | 3.7*
COCC(=O)Nc1nnc2n1CCS2 | 1 | .
CN1CCN(C(=O)CCc2nnc3ccc(N4CCCCC4)nn23)CC1 | 0.08 | .
CCOc1ccc(Nc2ncnc3sc(C(=O)O)c(C)c23)cc1 | 4.7* | .
CN(C)CCCNc1cc(N2CCCCC2)c2noc3c2c1C(=O)c1ccccc1-3 | 1.7 | 0.05
N#CC1=C2SCN(c3ccccc3F)CN2C(=O)CC1c1ccc(Br)cc1 (centres undefined) | -0.67 | -2.4
Cc1ccc(C)c(S(=O)(=O)Nc2ccc3oc(C)c(C(=O)O)c3c2)c1 | 14* | 0.27
CCOc1ccc(C2CC(=O)N3CN(c4ccc(OCC)cc4)CSC3=C2C#N)cc1 (centres undefined) | 0.45 | 2.1
Cn1c(=O)c2c(-c3ccccc3Br)n(-c3cccc4cccnc34)cc2n(C)c1=O | -2.6 | 16*
O=C1CC(c2cccc(OCc3ccccc3)c2)c2cc3c(cc2N1)OCCO3 (centres undefined) | . | 0.13
O=C(O)/C=C/C(=O)Nc1ccc(C(F)(F)F)cc1NC(=O)/C=C/C(=O)O | . | -0.58
Cc1cc(C)c2ccc(Cl)nc2c1O | . | 0.3
Cc1c(C(=O)O)sc2ncnc(NC(C)C)c12 | 0.33 | .
CCN1CCN(C(=O)c2c(C)oc3c2cc(OC(C)=O)c2ccccc23)CC1 | -2.3 | 7.7*
Cc1c(C(=O)O)sc2ncnc(NCCc3ccco3)c12 | 0.32 | .
N#Cc1c[nH]n2c(NC3CCCCC3)c(-c3cccc(Br)c3)nc12 | -0.06 | -0.89
SMILES | HIV TAR-Tat | CDC25B CDK2 inh
CCOC(=O)c1sc2ccccc2c1S(=O)(=O)N1CCCC1 | 1.2 | .
CN(C)CCCNc1cc(N2CCN(C3CCCCC3)CC2)c2noc3c2c1C(=O)c1ccccc1-3 | 8.7* | -1.7
Fc1ccc(-c2noc3ncnc(Nc4cccc(Cl)c4)c23)cc1 | -0.52 | .
CCN(Cc1cc2cc(C)ccc2[nH]c1=O)S(=O)(=O)c1ccc(C)cc1 | 0.92 | -2.5
O=c1cc(CSc2nc3ccccc3[nH]2)nc2sc(-c3cccs3)nn12 | 0.82 | 0.61
Cc1occc1-c1nnc(SCC(=O)N(C)c2ccc(F)cc2)o1 | 2.2 | 0.4
O=C(CCS(=O)(=O)c1ccc2c(c1)CCN2C(=O)C1CC1)NCc1ccco1 | -0.69 | .
O=C(CCCCCn1c(=S)[nH]c2cc3c(cc2c1=O)OCO3)NCC1CCCO1 (centres undefined) | . | -2.3
COc1cc(CNCCSc2nnnn2C)cc(Br)c1OCc1ccc(F)cc1 | 1.5 | 1.4
Nc1cccc(C2NC(=O)CS2)c1 (centres undefined) | 0.9 | 10*
Cc1nc2scc(C)n2c(=O)c1S(=O)(=O)N1CCN(Cc2ccccc2)CC1 | 1.2 | -1.7
CCN(CC)C(=O)CSc1nc(-c2cccc(C)c2)nc2c1Cc1c(CO)cnc(C)c1O2 | 0.83 | .
Oc1ccc(-c2csc(Nc3ncccn3)n2)cc1O | . | -6.2
CCOC(=S)NCCc1ccc(Cl)cc1 | . | -1.3
CC(C)(C)c1ccc(N/C=C(\C#N)C(=O)c2ccsc2)cc1 | . | 13*
Cc1ccc(-c2n[nH]c(=O)c3c2CCCC3)cc1S(=O)(=O)N1c2ccccc2CC1C (centres undefined) | -0.04 | 0.62
C=CCOc1ccc(/C(O)=C2/C(=O)C(=O)N(CCCOC)C23C(=O)N(C)c2ccccc23)cc1 (centres undefined) | 0.98 | 0.45
O=c1cc(CSc2nc3ccccc3[nH]2)nc2sc(-c3ccco3)nn12 | 15* | -0.16
CSc1ccc(C2CC(=O)N3CN(c4ccccc4C)CSC3=C2C#N)cc1 (centres undefined) | 0.58 | 15*
COc1cc(OC)cc(C(=O)Nc2noc3ccccc23)c1 | 0.69 | -1.3

Screening results as filed in PubChem BioAssay.
